Data as given in PubChem BioAssay (NCI).
The panel holds about 83,000 compounds, 20% with a hit somewhere; the sample as a whole holds those more often.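 Cells were grown in 96-well plates and exposed to the test compound at a single concentration for 48 hours; results are reported as percent growth, with values below 10 considered active.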 Activity calls are given as the source filed them.

What follows are molecules tested on A549/ATCC NSCLC (assay: NCI-60 one-dose screen, 48 h (100 = growth as untreated, 0 = no growth, -100 = all killed)). Conditions: 10 µM unless noted.

SMILES	growth
C=C1CCC2C3(C)COC(c4cc(F)cc(F)c4)OC3CCC2(C)C1CC(O)C1=CCOC1=O (configuration not stated)	75.2% (inactive)
CC(=O)Nc1ccc(C(=O)NC(=S)Nc2ccc(S(N)(=O)=O)cc2)cc1	99.2% (inactive)
COc1cc(C2CC(c3cc(OC)c(OC)c(OC)c3)=Nc3c(N)nc(N)nc3N2)ccc1Oc1nc(NCCO)nc(N2CCOCC2)n1 (configuration not stated)	99.2% (inactive)
CC1=C(C(=O)c2ccccc2)C(c2cccc(Cl)c2Cl)n2c(nc3ccccc32)N1 (configuration not stated)	53.4% (inactive)
CN1CCc2c(sc3ncnc(N/N=C/c4ccc(Cl)cc4Cl)c23)C1	31.4% (inactive)
O=C(COc1ccc(NC(=O)Nc2ccc(Cl)c(Cl)c2)cc1)N=Nc1c(O)[nH]c2ccc(Br)cc12	-45.8% (active)
Cn1cc(NC(=O)c2cc(NC(=O)c3ccc(C#Cc4ccccc4)cc3)cn2C)cc1C(=O)NCCCN1CCOCC1	33.3% (inactive)
COCOc1cc2oc(C(=O)N[C@@H](Cc3ccccc3)C(O)C(=O)NCc3ccccc3)c(C)c(=O)c2cc1OCOC (some centres not stated)	58.9% (inactive)
Cc1ccc(C(=O)CSc2nc3ccc(C)cc3c(=O)n2-c2ccc(F)cc2)cc1	57.6% (inactive)
CC(C)c1ccc2c(N)c(C(=O)Nc3ccc(C(F)(F)F)cn3)sc2n1	66.9% (inactive)
CN(C)CCn1c2ccccc2c2nc3ccc([N+](=O)[O-])cc3nc21	-50% (active)
COc1cc2c(c(OC)c1OC)C(=O)CC(c1cccc(NC(=O)c3cc(NC(=O)[C@H](CO)NC(=O)OC(C)(C)C)ccc3Cl)c1)O2 (some centres not stated)	58.2% (inactive)
